Test results: article PMC7862700, “An all-to-all approach to the identification of sequence-specific readers for epigenetic DNA modifications on cytosine”

Key:
Assay in all cases: DAPPL (digital affinity profiling via proximity ligation, sequencing); 10 mM Tris-HCl pH 7.5, 50 mM NaCl, 1 mM DTT, 4% glycerol, room temperature, 30 min; GST-TFs on glutathione beads, 16-mer random dsDNA library, 0.1% formaldehyde crosslink after washing; high values mean tight binding
Conditions in all cases: protein: recombinant; tags: N-terminal GST; dsDNA, one strand shown
FLI1 = molecular target: T1, FLI1 (Homo sapiens, UniProt Q01543 1-452)
T1 sequence: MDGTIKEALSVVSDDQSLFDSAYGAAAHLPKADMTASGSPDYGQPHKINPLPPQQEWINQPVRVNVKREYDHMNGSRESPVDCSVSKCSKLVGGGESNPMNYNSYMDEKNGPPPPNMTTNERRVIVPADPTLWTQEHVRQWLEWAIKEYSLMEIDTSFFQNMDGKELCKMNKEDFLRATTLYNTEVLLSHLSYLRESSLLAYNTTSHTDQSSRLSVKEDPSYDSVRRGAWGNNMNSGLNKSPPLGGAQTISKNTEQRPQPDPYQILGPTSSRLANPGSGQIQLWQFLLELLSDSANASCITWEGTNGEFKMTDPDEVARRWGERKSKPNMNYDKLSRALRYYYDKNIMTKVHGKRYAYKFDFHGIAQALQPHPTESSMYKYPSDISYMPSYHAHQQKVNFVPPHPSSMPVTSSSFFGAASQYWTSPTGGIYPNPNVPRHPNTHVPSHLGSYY
Summary of the method: (§1)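 GST fusions of human transcription factors were expressed in yeast and captured with glutathione beads. Once given DNA barcodes and pooled alongside a tag-only sample, they were incubated for 30 min at room temperature with 200 nmole of a random double-stranded 16-mer DNA library in Tris/NaCl/DTT/glycerol buffer, then washed, crosslinked (0.1% formaldehyde), proximity-ligated, PCR-amplified and sequenced on an Illumina NextSeq500. The binding signal of each hexamer is its read frequency for a factor divided by its frequency for the tag-only sample.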

ELK1 = molecular target: T2, ELK1 (Homo sapiens, UniProt P19419 1-428)
T2 sequence: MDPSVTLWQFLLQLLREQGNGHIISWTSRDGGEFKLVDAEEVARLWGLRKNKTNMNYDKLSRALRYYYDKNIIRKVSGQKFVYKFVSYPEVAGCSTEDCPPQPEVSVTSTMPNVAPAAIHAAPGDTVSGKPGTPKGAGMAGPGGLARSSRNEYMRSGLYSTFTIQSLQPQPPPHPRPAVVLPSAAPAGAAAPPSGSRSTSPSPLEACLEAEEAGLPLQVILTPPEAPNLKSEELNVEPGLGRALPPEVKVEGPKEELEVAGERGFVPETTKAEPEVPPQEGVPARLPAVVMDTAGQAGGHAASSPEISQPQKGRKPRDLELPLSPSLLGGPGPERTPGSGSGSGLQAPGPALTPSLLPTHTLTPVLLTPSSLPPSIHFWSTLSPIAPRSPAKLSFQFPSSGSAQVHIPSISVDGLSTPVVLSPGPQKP
Summary of the method: as §1

GABPA = molecular target: T3, GABPA (Homo sapiens, UniProt Q06546 1-454)
T3 sequence: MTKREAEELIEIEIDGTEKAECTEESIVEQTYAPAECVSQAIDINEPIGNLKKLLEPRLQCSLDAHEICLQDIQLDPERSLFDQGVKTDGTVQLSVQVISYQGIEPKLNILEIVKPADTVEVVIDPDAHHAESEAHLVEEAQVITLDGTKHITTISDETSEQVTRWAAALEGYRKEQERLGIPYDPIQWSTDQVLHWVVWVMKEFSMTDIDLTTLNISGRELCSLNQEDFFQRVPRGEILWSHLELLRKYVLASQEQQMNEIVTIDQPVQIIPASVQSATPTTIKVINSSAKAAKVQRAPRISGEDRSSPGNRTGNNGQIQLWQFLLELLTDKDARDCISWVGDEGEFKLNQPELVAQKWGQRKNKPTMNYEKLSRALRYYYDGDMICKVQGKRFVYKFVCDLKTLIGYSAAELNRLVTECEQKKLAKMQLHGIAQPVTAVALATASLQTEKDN
Summary of the method: as §1

ERG = molecular target: T4, ERG (Homo sapiens, UniProt P11308 1-479)
T4 sequence: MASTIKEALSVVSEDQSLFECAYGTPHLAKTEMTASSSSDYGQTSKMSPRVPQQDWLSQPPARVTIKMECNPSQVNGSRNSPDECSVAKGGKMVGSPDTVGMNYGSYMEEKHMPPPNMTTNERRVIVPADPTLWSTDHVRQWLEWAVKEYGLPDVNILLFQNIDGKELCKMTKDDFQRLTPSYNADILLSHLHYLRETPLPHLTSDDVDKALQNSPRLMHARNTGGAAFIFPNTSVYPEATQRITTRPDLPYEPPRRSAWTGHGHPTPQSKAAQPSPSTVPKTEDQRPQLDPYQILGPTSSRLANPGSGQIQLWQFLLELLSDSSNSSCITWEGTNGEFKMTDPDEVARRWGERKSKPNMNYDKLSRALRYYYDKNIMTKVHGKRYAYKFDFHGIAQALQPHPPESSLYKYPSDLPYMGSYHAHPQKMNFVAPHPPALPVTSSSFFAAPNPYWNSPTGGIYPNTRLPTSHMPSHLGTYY
Summary of the method: as §1

ELF1 = ELF1 (Homo sapiens, UniProt P32519 1-619)
Sequence of ELF1 (P32519 whole entry): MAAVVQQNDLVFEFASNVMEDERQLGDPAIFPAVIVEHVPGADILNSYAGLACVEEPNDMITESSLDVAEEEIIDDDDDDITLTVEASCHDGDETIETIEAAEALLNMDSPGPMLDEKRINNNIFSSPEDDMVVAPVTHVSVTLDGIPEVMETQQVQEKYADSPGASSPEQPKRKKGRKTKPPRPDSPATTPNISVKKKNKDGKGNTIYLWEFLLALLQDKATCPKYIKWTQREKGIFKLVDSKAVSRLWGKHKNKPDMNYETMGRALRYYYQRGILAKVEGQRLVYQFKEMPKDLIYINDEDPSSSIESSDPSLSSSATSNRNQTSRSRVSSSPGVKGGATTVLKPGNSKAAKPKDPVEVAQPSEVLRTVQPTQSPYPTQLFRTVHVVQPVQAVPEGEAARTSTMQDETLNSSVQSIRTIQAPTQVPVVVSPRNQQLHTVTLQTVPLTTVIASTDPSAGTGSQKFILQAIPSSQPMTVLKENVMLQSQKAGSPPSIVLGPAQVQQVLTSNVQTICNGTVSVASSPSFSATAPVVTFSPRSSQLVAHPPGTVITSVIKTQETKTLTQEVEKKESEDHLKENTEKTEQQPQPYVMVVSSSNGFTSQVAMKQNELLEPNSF
Summary of the method: as §1

EHF = molecular target: T5, EHF (Homo sapiens, UniProt Q9NZC4 1-300)
T5 sequence: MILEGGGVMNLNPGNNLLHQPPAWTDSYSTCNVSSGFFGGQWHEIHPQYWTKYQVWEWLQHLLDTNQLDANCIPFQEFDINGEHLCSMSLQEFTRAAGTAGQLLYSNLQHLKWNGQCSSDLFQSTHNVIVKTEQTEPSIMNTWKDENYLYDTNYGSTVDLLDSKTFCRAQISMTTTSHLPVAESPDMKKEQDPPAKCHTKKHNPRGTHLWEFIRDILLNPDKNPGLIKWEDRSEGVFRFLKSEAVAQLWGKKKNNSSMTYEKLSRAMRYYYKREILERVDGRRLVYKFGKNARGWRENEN
Summary of the method: as §1

SPI1 = SPI1 (Homo sapiens, UniProt P17947 1-270)
Summary of the method: as §1

SPIB = SPIB (Homo sapiens, UniProt Q01892 1-262)
Sequence of SPIB (Q01892 whole entry): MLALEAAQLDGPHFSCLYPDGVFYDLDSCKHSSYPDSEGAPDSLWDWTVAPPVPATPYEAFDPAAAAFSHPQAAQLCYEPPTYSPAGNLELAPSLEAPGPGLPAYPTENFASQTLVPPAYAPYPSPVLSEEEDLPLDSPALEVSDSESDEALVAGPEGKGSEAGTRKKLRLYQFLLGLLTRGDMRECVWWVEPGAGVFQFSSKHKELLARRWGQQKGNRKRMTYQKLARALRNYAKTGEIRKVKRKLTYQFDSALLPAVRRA
Summary of the method: as §1

ELK3 = molecular target: T6, ELK3 (Homo sapiens, UniProt P41970 1-407)
T6 sequence: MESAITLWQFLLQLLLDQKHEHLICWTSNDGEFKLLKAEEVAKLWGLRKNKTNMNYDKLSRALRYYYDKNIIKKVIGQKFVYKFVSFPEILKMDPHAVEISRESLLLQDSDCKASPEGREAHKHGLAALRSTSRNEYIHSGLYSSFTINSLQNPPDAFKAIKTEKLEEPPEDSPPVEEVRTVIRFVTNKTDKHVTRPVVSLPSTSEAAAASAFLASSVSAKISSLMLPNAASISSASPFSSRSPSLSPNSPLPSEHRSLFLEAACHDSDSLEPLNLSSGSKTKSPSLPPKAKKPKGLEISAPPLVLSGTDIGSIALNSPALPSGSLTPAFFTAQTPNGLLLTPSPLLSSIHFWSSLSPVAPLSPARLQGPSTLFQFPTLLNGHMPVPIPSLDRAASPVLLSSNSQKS
Summary of the method: as §1

TCTACA
binding signal (FLI1): 1.12 fold enrichment (6-mer frequency, TF over GST control) | binding signal (ELK1): 1.17 fold enrichment (6-mer frequency, TF over GST control) | binding signal (GABPA): 1.19 fold enrichment (6-mer frequency, TF over GST control) | binding signal (ERG): 1.23 fold enrichment (6-mer frequency, TF over GST control) | binding signal (ELF1): 1.28 fold enrichment (6-mer frequency, TF over GST control) | binding signal (EHF): 1.25 fold enrichment (6-mer frequency, TF over GST control) | binding signal (SPI1): 1.14 fold enrichment (6-mer frequency, TF over GST control) | binding signal (SPIB): 1.18 fold enrichment (6-mer frequency, TF over GST control) | binding signal (ELK3): 1.23 fold enrichment (6-mer frequency, TF over GST control)

TGGTAG
binding signal (FLI1): 1.1 fold enrichment (6-mer frequency, TF over GST control) | binding signal (ELK1): 1.02 fold enrichment (6-mer frequency, TF over GST control) | binding signal (GABPA): 1.08 fold enrichment (6-mer frequency, TF over GST control) | binding signal (ERG): 1 fold enrichment (6-mer frequency, TF over GST control) | binding signal (ELF1): 1.05 fold enrichment (6-mer frequency, TF over GST control) | binding signal (EHF): 1.11 fold enrichment (6-mer frequency, TF over GST control) | binding signal (SPI1): 1.03 fold enrichment (6-mer frequency, TF over GST control) | binding signal (SPIB): 1.15 fold enrichment (6-mer frequency, TF over GST control) | binding signal (ELK3): 1.11 fold enrichment (6-mer frequency, TF over GST control)

CAACTC
binding signal (FLI1): 1.37 fold enrichment (6-mer frequency, TF over GST control) | binding signal (ELK1): 1.23 fold enrichment (6-mer frequency, TF over GST control) | binding signal (GABPA): 1.3 fold enrichment (6-mer frequency, TF over GST control) | binding signal (ERG): 1.28 fold enrichment (6-mer frequency, TF over GST control) | binding signal (ELF1): 1.34 fold enrichment (6-mer frequency, TF over GST control) | binding signal (EHF): 1.19 fold enrichment (6-mer frequency, TF over GST control) | binding signal (SPI1): 1.31 fold enrichment (6-mer frequency, TF over GST control) | binding signal (SPIB): 1.22 fold enrichment (6-mer frequency, TF over GST control) | binding signal (ELK3): 1.3 fold enrichment (6-mer frequency, TF over GST control)

GGCCTC
binding signal (FLI1): 1.25 fold enrichment (6-mer frequency, TF over GST control) | binding signal (ELK1): 1.2 fold enrichment (6-mer frequency, TF over GST control) | binding signal (GABPA): 1.26 fold enrichment (6-mer frequency, TF over GST control) | binding signal (ERG): 1.19 fold enrichment (6-mer frequency, TF over GST control) | binding signal (ELF1): 1.17 fold enrichment (6-mer frequency, TF over GST control) | binding signal (EHF): 1.21 fold enrichment (6-mer frequency, TF over GST control) | binding signal (SPI1): 1.11 fold enrichment (6-mer frequency, TF over GST control) | binding signal (SPIB): 1.18 fold enrichment (6-mer frequency, TF over GST control) | binding signal (ELK3): 1.1 fold enrichment (6-mer frequency, TF over GST control)

GCGTTT
binding signal (FLI1): 1.1 fold enrichment (6-mer frequency, TF over GST control) | binding signal (ELK1): 1.04 fold enrichment (6-mer frequency, TF over GST control) | binding signal (GABPA): 1.11 fold enrichment (6-mer frequency, TF over GST control) | binding signal (ERG): 1.14 fold enrichment (6-mer frequency, TF over GST control) | binding signal (ELF1): 1.08 fold enrichment (6-mer frequency, TF over GST control) | binding signal (EHF): 1.14 fold enrichment (6-mer frequency, TF over GST control) | binding signal (SPI1): 1.05 fold enrichment (6-mer frequency, TF over GST control) | binding signal (SPIB): 1.13 fold enrichment (6-mer frequency, TF over GST control) | binding signal (ELK3): 1.2 fold enrichment (6-mer frequency, TF over GST control)

GAAATG
binding signal (FLI1): 1.52 fold enrichment (6-mer frequency, TF over GST control) | binding signal (ELK1): 1.61 fold enrichment (6-mer frequency, TF over GST control) | binding signal (GABPA): 1.55 fold enrichment (6-mer frequency, TF over GST control) | binding signal (ERG): 1.73 fold enrichment (6-mer frequency, TF over GST control) | binding signal (ELF1): 1.54 fold enrichment (6-mer frequency, TF over GST control) | binding signal (EHF): 1.65 fold enrichment (6-mer frequency, TF over GST control) | binding signal (SPI1): 1.67 fold enrichment (6-mer frequency, TF over GST control) | binding signal (SPIB): 1.6 fold enrichment (6-mer frequency, TF over GST control) | binding signal (ELK3): 1.6 fold enrichment (6-mer frequency, TF over GST control)

CTAAAT
binding signal (FLI1): 1.34 fold enrichment (6-mer frequency, TF over GST control) | binding signal (ELK1): 1.36 fold enrichment (6-mer frequency, TF over GST control) | binding signal (GABPA): 1.31 fold enrichment (6-mer frequency, TF over GST control) | binding signal (ERG): 1.34 fold enrichment (6-mer frequency, TF over GST control) | binding signal (ELF1): 1.3 fold enrichment (6-mer frequency, TF over GST control) | binding signal (EHF): 1.34 fold enrichment (6-mer frequency, TF over GST control) | binding signal (SPI1): 1.37 fold enrichment (6-mer frequency, TF over GST control) | binding signal (SPIB): 1.38 fold enrichment (6-mer frequency, TF over GST control) | binding signal (ELK3): 1.37 fold enrichment (6-mer frequency, TF over GST control)
